This is a sample that favours compounds with a hit; in the whole collection about 3.9% have one here.
Cardio protect: modulators protecting cardiomyocytes from myocardial damage. protection from H2O2 cell death, % at 20 µM. hit rate 0.63% among 360,000. H9c2 cardiomyocytes, H2O2 injury protection, ATPLite, 2 h;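 active = compounds giving at least 50% protection of heart cells from peroxide-induced death in the single-dose screen, raw or plate-pattern-corrected value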;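 note: 0% = DMSO wells with peroxide and 100% = DMSO wells without peroxide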
NTR1 ag: agonists of human neurotensin receptor NTR1; P30989; NTR1-U2OS beta-arrestin-GFP spot imaging, agonist mode; activation, % at 20 µM; hit rate 0.17% among 330,000; AID 493036;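 active = activation at or above 40% of the spot to cytoplasm intensity ratio, with at least 20 cells analyzed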;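 note: 0% = DMSO without peptide and 100% = 100 nM NTR1 peptide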
ALR inh: blocks human ALR sulfhydryl oxidase activity. inhibition, % (no concentration beside the values). P55789. AID 485317. purified ALR, DTT oxidation, H2O2 HRP-luminol luminescence. hit rate 3.8% among 290,000;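 active = mean replicate inhibition above about 79%, with every replicate also reaching it, limit read from the data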
Target sequence (P55789 whole entry, looked up): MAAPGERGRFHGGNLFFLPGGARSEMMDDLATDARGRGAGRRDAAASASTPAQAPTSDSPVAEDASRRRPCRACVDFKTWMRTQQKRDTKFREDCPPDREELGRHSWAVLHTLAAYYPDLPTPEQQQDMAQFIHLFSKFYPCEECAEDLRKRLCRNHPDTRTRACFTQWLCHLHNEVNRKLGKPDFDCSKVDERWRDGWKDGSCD
UBC9 SUMO inh: inhibitors of human SUMOylation (UBC9). hit rate 0.36% among 290,000. P63279. inhibition, % at 35 µM. HTRF SUMOylation assay, SAE1/SAE2 + UBC9, in vitro; in the data active = inhibition above about 50%, passing the limit was not always enough
Target sequence (P63279 whole entry, looked up): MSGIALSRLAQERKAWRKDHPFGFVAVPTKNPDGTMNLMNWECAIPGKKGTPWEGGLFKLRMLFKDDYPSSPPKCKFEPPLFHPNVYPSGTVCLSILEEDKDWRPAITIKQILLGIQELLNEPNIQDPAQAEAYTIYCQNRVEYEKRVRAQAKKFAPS
* marks the source's active call; other numbers are inactive results.

`O=c1c2ccccc2nc(/C=C/c2ccc3c(c2)OCO3)n1-c1ccccc1` gave Cardio protect 39, NTR1 ag -2, ALR inh -3 and UBC9 SUMO inh 4.
For O=P(Nc1ccccc1)(Nc1ccccc1)Oc1ccccc1 the results were Cardio protect 6, NTR1 ag 0, ALR inh -4 and UBC9 SUMO inh -10.
`COc1ccc2c(c1O)-c1c(OC)c(OC)cc3c1[C@H](C2)N(C)CC3` gave Cardio protect 16, NTR1 ag -1 and ALR inh -20.
Cc1ccc(N2C(=O)NC(=O)/C(=C\c3cc(C)n(-c4ccc(C(=O)O)cc4)c3C)C2=O)cc1 was read as Cardio protect -3, NTR1 ag 1, ALR inh 97* and UBC9 SUMO inh 19.
`C=C1C(=O)O[C@@H]2C[C@@H](C)[C@@H]3C4OC4C(=O)[C@@]3(C)[C@@H](O)[C@H]12` (stereo partly specified) gave Cardio protect -14, NTR1 ag 14, ALR inh 98* and UBC9 SUMO inh 11.
For O=C1NC(=S)N(c2ccc(Cl)cc2)C(=O)/C1=C/N1CCN(C(=O)c2ccco2)CC1 the results were Cardio protect 4, NTR1 ag -1, ALR inh 97* and UBC9 SUMO inh 12.
Screening Cc1ccc2c(c1)CC1(CN2C)C(=O)NC(=O)N(CCC2=CCCCC2)C1=O (stereo unspecified) returned Cardio protect 2, NTR1 ag 1 and UBC9 SUMO inh 1.
Screening COc1ccc(N/N=C/c2c(O)n(-c3ccc(C)c(C)c3)c(=O)[nH]c2=O)cc1 returned Cardio protect -5, NTR1 ag 0, ALR inh 99* and UBC9 SUMO inh 8.
COc1ccccc1[As](=O)(O)CC(O)COc1ccc(Cl)cc1Cl (stereo unspecified) was read as NTR1 ag 0, ALR inh 10 and UBC9 SUMO inh 9.
`CNCCc1nc(N)n[nH]1` gave Cardio protect -6, NTR1 ag -5 and UBC9 SUMO inh 6.
For CCCOC(=O)c1ccc(-[n+]2c(-c3ccccc3)cc(-c3ccccc3)cc2-c2ccccc2)cc1 the results were Cardio protect -10, NTR1 ag 40* and ALR inh -15.
COC(=O)C1=C(c2ccc(OCc3ccccc3)cc2)C[C@@H]2CC[C@H]1N2C(=O)NCc1ccc(OC)cc1 was read as Cardio protect -22.
`CCOc1cc(C2C(C#N)=C(N)Oc3c2c(=O)oc2ccccc32)ccc1OC(=O)c1cccs1` (stereo unspecified) gave Cardio protect 23, NTR1 ag 2, ALR inh -5 and UBC9 SUMO inh 10.
COC(=O)C1=C(c2cccc(C#N)c2)C[C@@H]2CC[C@H]1N2C(=O)NCCOc1ccccc1Cl was read as Cardio protect -1, NTR1 ag 0 and ALR inh -4.
`COc1ccc(Cn2c(N)c(C(=O)NCc3ccco3)c3nc4ccccc4nc32)cc1OC` gave Cardio protect 3, NTR1 ag 0, ALR inh 0 and UBC9 SUMO inh 100*.
`O=C(c1ccccc1)C(CN1CCCC1)c1ccccc1` (stereo unspecified) gave Cardio protect -18, ALR inh 97* and UBC9 SUMO inh 5.
For CC1CCOC(=O)C=CC=CC(=O)OC2CC3OC4C5OC5(C)C(O)CC4(COC(=O)C1O)C2(C)C31CO1 (stereo unspecified) the results were Cardio protect 17.
O=C1/C(=C/c2cc([N+](=O)[O-])ccc2Cl)N2CCC1CC2 was read as Cardio protect 8, NTR1 ag 2, ALR inh 2 and UBC9 SUMO inh 9.
For Cc1[nH]c2ccc(O)cc2c1CCN the results were Cardio protect 10, NTR1 ag 2 and ALR inh 96*.
For Cc1cccc(N/N=C/c2c(O)[nH]c(=S)[nH]c2=O)c1 the results were Cardio protect -1, NTR1 ag 0 and ALR inh 100*.
For COC(=O)CC(NC(=S)N1CC2C[C@@H](C1)Cn1c2cccc1=O)C(=O)OC (stereo partly specified) the results were Cardio protect -2, NTR1 ag -1, ALR inh 7 and UBC9 SUMO inh 16.
`Cc1cc(/C=C2\C(=O)NC(=O)N(c3ccc(F)cc3)C2=O)c(C)n1-c1ccc(C(=O)O)cc1` gave Cardio protect 3, NTR1 ag -1, ALR inh 98* and UBC9 SUMO inh 14.
Screening CCCN1CCc2cccc3c2[C@H]1Cc1ccc(O)c(O)c1-3 returned Cardio protect 51*, NTR1 ag 2 and ALR inh 99*.
Screening Cc1ccc(-n2c(O)c(/C=N/Nc3ccccc3)c(=O)[nH]c2=O)cc1C returned NTR1 ag 0, ALR inh 99* and UBC9 SUMO inh 25.
For COC(=O)C1=C(c2ccc(S(C)(=O)=O)cc2)C[C@@H]2CC[C@H]1N2C(=O)NCc1ccccc1 the results were Cardio protect 0, NTR1 ag 2 and ALR inh 3.
Screening Cc1ccc(N2C(=O)NC(=O)/C(=C\c3cc(C)n(-c4cc(C(=O)O)cc(C(=O)O)c4)c3C)C2=O)cc1 returned Cardio protect -4, NTR1 ag 3, ALR inh 39 and UBC9 SUMO inh 21.
For Cc1ccc(OCCOc2cccc(C=C3C(=O)NC(=O)NC3=O)c2)c(C)c1 the results were Cardio protect -8, NTR1 ag 3, ALR inh -5 and UBC9 SUMO inh 16.
`O=C(O)CC1OCC=C2CN3CCC45C6=CC(=O)C(=O)C([N+](=O)[O-])=C6NC4C1C2CC35` (stereo unspecified) gave Cardio protect -4, ALR inh 61 and UBC9 SUMO inh 100*.
Screening COc1cc(C(=O)OC2C[C@H]3CC[C@@H](C2)N3)ccc1O (stereo partly specified) returned Cardio protect 7, NTR1 ag -1, ALR inh 84* and UBC9 SUMO inh 38.
`CN1CCN2c3ccc(N)cc3CC3(C(=O)NC(=O)NC3=O)C2C1` (stereo unspecified) gave Cardio protect 7 and UBC9 SUMO inh 79*.
COc1ccc(-n2c(/C=C/c3ccc(O)c(O)c3)nc3ccccc3c2=O)cc1 was read as Cardio protect 57*, NTR1 ag 3, ALR inh 63 and UBC9 SUMO inh -12.
For Cc1[nH]c2ccc(OCc3ccccc3)cc2c1CCN the results were Cardio protect 12, NTR1 ag 0, ALR inh 12 and UBC9 SUMO inh -24.
C[C@H](N)CN1CCc2ccc(Br)cc21 was read as Cardio protect 6, NTR1 ag 0 and ALR inh 99*.
Screening COc1cc(/C=C/c2nc3ccccc3c(=O)n2-c2ccc(O)cc2)ccc1O returned Cardio protect 66*, NTR1 ag 7, ALR inh 22 and UBC9 SUMO inh -4.

High-throughput results (PubChem BioAssay)
